In PubChem BioAssay (NCI):
The panel holds about 83,000 compounds, 20% with a hit somewhere; the sample as a whole holds those more often.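 Testing used 96-well plates and a 48-hour single-concentration exposure. Example: -40 means 40% of the starting cells died.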 Unmarked numbers belong to inactive results. The source made the active and inactive calls. How the source made its calls: active means growth percent below 10; inactive means the rest.

Assays:
Assay in all cases: NCI-60 one-dose screen, 48 h (100 = growth as untreated, 0 = no growth, -100 = all killed)
Conditions in all cases: 10 µM unless noted
[1] = tested on: DU-145 prostate
[2] = tested on: K-562 leukemia
[3] = tested on: MALME-3M melanoma
[4] = tested on: MDA-MB-231 breast
[5] = tested on: RXF 393 renal
[6] = tested on: SF-268 CNS
[7] = tested on: SF-295 CNS
[8] = tested on: SF-539 CNS
[9] = tested on: UACC-257 melanoma
[10] = tested on: M14 melanoma

SMILES	growth [1]	growth [2]	growth [3]	growth [4]	growth [5]	growth [6]	growth [7]	growth [8]	growth [9]	growth [10]
CC(=O)O[C@H]1CC[C@]2(C)[C@H]3CC=C4[C@@H]5CC(C)(C)CC[C@]5(C(=O)N5CCN(CCC#N)CC5)CC[C@@]4(C)[C@]3(C)CC[C@H]2C1(C)C	57.8%	10%	26%	48.5%	74.3%	51.8%	65.5%	16.7%	18.1%	35.7%
CN(C)CCC(=O)C1CC1	111%	102%	102%	103%	104%	102%	116%	107%	91.7%	104%
COC(=O)[C@]1(C)CCC[C@]2(C)[C@H]3C[C@@H]4[C@H]5[C@@H]6CC/C(=N\OCC/C(N)=N/O)[C@H]5[C@@]3(CC[C@H]21)CC4(C(C)C)O6	71.5%	79.3%	82.1%	61.2%	42.5%	72.9%	72.7%	79.2%	80.4%	72.6%
O=C(CCCCCCCC(=O)N1CCCCC1)N1CCCCC1	106%	114%	115%	94.1%	123%	104%	117%	103%	89.3%	102%
CCn1cc(C(=O)N/N=C/c2ccccc2)c(=O)c2cc(F)c(N3CCNC(C)C3)c(F)c21 (stereo not given)	-87.9% (active)	-39.4% (active)	-78% (active)	-70.4% (active)	-61.3% (active)	38.9%	8.87% (active)	-86.9% (active)	39.6%	-49.7% (active)
Cc1cc(N2CCN(CC(=O)Nc3ccc4c(ccn4Cc4ccccc4)c3)CC2)nc(N2CCOCC2)n1	95.4%	60.5%	85.7%	93.4%	63.9%	92.9%	84%	98.2%	80.2%	90.1%
COC1C(O)CC(OC2CC(OC3CC(O[C@@H]4C(=O)c5c(cc6cc(OC7CC(OC8CC(O)C(O)C(C)O8)C(O)C(C)O7)c(C)c(O)c6c5O)CC4[C@H](OC)C(=O)O)OC(C)C3O)OC(C)C2O)OC1C (stereo not given in full)	22.3%	21.2%	13.9%	48.4%	-45.7% (active)	28.4%	10.9%	5.86% (active)	-8.56% (active)	35.4%
O=S(=O)(Nc1cc(F)cc(F)c1)c1ccc(-c2cnc(C3CC3)o2)cc1	70.4%	9.67% (active)	50.1%	58.2%	46.6%	56.7%	20.9%	29.2%	62.7%	16.5%
CNC(=O)c1cc(Oc2ccc3c(c2)sc2nc(-c4ccc(NC(=O)[C@@H](NC(=O)OC)C(C)C)cc4)cn23)ccn1	84.8%	47.3%	49.4%	71.9%	85.3%	82.5%	68.7%	88.2%	59.5%	64.1%
O=S(=O)(NCCNc1nccc(-c2c(-c3ccc(F)c(O)c3)nc3sccn23)n1)c1ccc(Cl)cc1	44%	15.7%	20.6%	50.1%	25%	32.3%	29.5%	43%	32.9%	27.5%
COc1cc(Cc2cc(OC)c(O)c(OC)c2)cc(OC)c1O	117%	20.1%	86%	95.2%	86.3%	105%	62.2%	101%	89.3%	75.3%
COc1ccc(-c2cc(-c3cn(-c4cccc(Cl)c4)nc3-c3ccc(OC)cc3)on2)cc1	113%	84.7%	127%	80.9%	102%	108%	108%	112%	112%	101%
COc1ccc(NC(=O)c2ccc(Nc3ncnc4c3cnn4-c3cccc(F)c3)cc2)cc1	103%	94.8%	92.6%	92%	90.2%	99.1%	98.3%	96.5%	97.9%	98.4%
Cc1ccc2cnc(N)c(C#Cc3cc(C(=O)Nc4ccc(CN5CCN(C)CC5)c(C(F)(F)F)c4)cnc3C)c2c1	-95% (active)	-43% (active)	-74.7% (active)	-70.5% (active)	-91.2% (active)	17.4%	37.4%	-85.9% (active)	31.9%	-90.3% (active)
COc1ccccc1/C=C/C(=O)Nc1ccc(F)cc1	98.6%	84.8%	95.9%	88.6%	102%	99.7%	96%	101%	99.4%	96.7%
CN(C)CCCn1c2c(c3ccncc3c1=O)C(=O)c1ccccc1-2	-8.23% (active)	-61.6% (active)	-55.8% (active)	8.66% (active)	-15.7% (active)	-15.3% (active)	1.81% (active)	-17% (active)	-30.3% (active)	-36.5% (active)
CC(C)Cc1nc(Nc2ccccc2)[nH]c(=O)c1C#N	70.8%	48.8%	72.6%	47.9%	67.4%	63.3%	58.7%	50.7%	81.2%	53.2%
CCN(CCNc1ccc(C)c2sc3cc(Cl)ccc3c(=O)c12)CC(C)(C)O	86.8%	29.7%	67.5%	32%	-18.5% (active)	79.8%	88%	65.8%	-8.78% (active)	-65.9% (active)
CC(C)CCC[C@@H](C)[C@H]1CC[C@H]2[C@@H]3CC=C4c5sc(Nc6cc(C(F)(F)F)cc(C(F)(F)F)c6)nc5CC[C@]4(C)[C@H]3CC[C@]12C	104%	101%	94.8%	108%	107%	101%	104%	98%	99.2%	98.6%
Cc1ccc2c(c1)nc(C)n2-c1ncnc2c1CC(C)c1cc(O)ccc1N2C (stereo not given)	42.1%	14.8%	48.9%	50.8%	10.7%	44.1%	11.1%	28.7%	17.9%	15%
COc1ccc(/C=C2\c3cc(OC)c(OC)c(OC)c3CC[C@@H]2O)cc1F	19.5%	13.4%	70.2%	28.8%	8.31% (active)	53.9%	17%	1.44% (active)	39%	5.42% (active)
CN1C(=O)N2CN3CCCN(C3)CN3C(=S)NC1C23 (stereo not given)	103%	97.1%	112%	104%	109%	99.8%	105%	103%	87.6%	107%
CCN(CC)CCn1c2ccc(OC)cc2c2sc3cc(O)ccc3c(=O)c21	42.7%	6.38% (active)	34.1%	54.1%	27.5%	38.5%	17.9%	25.3%	78.4%	31.2%
O=C1c2cccnc2C(=O)c2c1c(C(=O)OCCc1ccccn1)c1ccccn21	-87.9% (active)	-2.55% (active)	-57.5% (active)	5.98% (active)	-46.6% (active)	-1.63% (active)	-50.9% (active)	-57.2% (active)	-53.2% (active)	-70.5% (active)
C=C(C)[C@@H]1CC[C@]2(C(=O)N3CCN(C)CC3)CC[C@]3(C)[C@H](CC[C@@H]4[C@@](C)(CCC(=O)O)[C@H](C(=C)C)CC[C@]43C)[C@@H]12	99.9%	58%	87%	91.2%	93.3%	80.6%	78.8%	92.6%	83.5%	87.1%
CC(C)(C)OC(=O)CN1CCc2c(sc3ncnc(N4CCN(c5ccc(F)cc5)CC4)c23)C1	90.1%	87.7%	90.6%	75.7%	92.2%	81.9%	104%	81.6%	97.7%	98.4%
